Rab9 promoter act: activators of Rab9 promoter; Huh7 Rab9 promoter-luciferase reporter, luminescence, 24 h; Potency, µM (doses to about 9.22 µM), for inactives: top-dose activation, negative = inhibition, most hits filed as activators; 320,000 compounds, 2.8% hits; further: % of control where 0% means no effect; nearly all actives have a fitted effect of over 60% in size
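Huh7 cells stably carrying a Rab9 promoter-luciferase reporter, 1500 cells per well in OP-MEM I with 10% FBS, treated with compound 24 hours at 37C. Luciferase activity read by luminescence after 10 minutes with Amplite reagent.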
NPC1 promoter act: activates the NPC1 promoter | Huh7 NPC1 promoter luciferase reporter, 24 h | Potency, µM (highest dose often 9.22 µM), inactives show at the top dose activation, actives largely listed as activators | 320,000 compounds, 2.4% hits | AID 485313; further: % of control where 0% means no effect; nearly all actives have a fitted effect of over 60% in size
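Cells: Huh7 expressing luciferase under the NPC1 promoter, 1500/well. Seeded 2 h, compound added, incubated 24 h at 37 °C. Luciferase reagent, 10 min ambient, then luminescence.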
ELG1 genotoxic: inducers of genotoxicity in HEK293T ELG1-luciferase cells; Potency, µM (doses to about 46 µM), without a hit: at the top dose activity change, positive = activation, most hits filed as activators; AID 504466; HEK293T ELG1-luciferase reporter, luminescence, 16 h; 330,000 compounds, 1.3% hits; further: % of control where 0% means no effect; nearly all actives have a fitted effect of over 60% in size
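16 hr compound incubation (37 °C, 5% CO2) of HEK293T cells carrying luciferase-tagged ELG1; luciferase then measured by ONE-Glo luminescence after 30 min at RT.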
ELG1 DNA repair: ELG1-dependent DNA repair inhibition. HEK293T ELG1-luciferase reporter, luminescence, 16 h; DNA damage induced by 5-fluorouridine. Potency, µM (doses to about 46.1 µM), for the others: at the highest dose activity change, negative = inhibition, most hits filed as inhibitors. 330,000 compounds, 2.3% hits. AID 504467; further: on the % scale 0 is the no-effect control and ±100 the full control effect; nearly all actives have a fitted effect of over 55% in size
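5-Fluorouridine DNA damage + compound/DMSO, 2,000 cells/well, 16 h, 37 °C/5% CO2. ONE-Glo, 30 min RT, luminescence. Readout = decrease in reporter signal.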
SMN2 splice up: enhancers of SMN2 splice variant expression. HEK293 SMN2-luciferase splicing reporter, luminescence, 30-36 h. Potency, µM (series often up to 46.1 µM), inactives show at the highest dose activity change, positive = activation, usual class: activators. 210,000 compounds, 2.8% hits. AID 1458; further: % of control where 0% means no effect; nearly all actives have a fitted effect of over 55% in size
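HEK293 cells carry an SMN2 […]–luciferase reporter in which exon 7 inclusion puts luciferase in frame. Cells were plated 10-12 h before compound addition, then incubated 30-36 h at 37C. ONE-Glo luminescence was read; sodium butyrate at 4.5 mM final served as control.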
FLuc modulator: firefly luciferase modulation, counter-screen for miR-21 project; purified FLuc, Km substrates, luminescence inhibition; Potency, µM (highest dose often 57.5 µM), for the others: at the highest dose activity change, negative = inhibition, most hits filed as inhibitors; 360,000 compounds, 6.9% hits; AID 588342;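 further: plate controls were vehicle for no effect and reference inhibitor for full effect; nearly all actives have a fitted effect of over 55% in size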
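Purified P. pyralis luciferase (10nM final) with 10uM D-luciferin and 10uM ATP (Km levels) in 50mM Tris acetate pH 7.5, 10mM Mg acetate, 0.01% Tween-20, 0.05% BSA; qHTS 6-point titration, ~60 µM downward; luminescence read.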
ELG1 FLuc counter: luciferase inhibition in cell-free luciferin readout for ELG1 hits | shares compounds with ELG1 DNA repair | cell-free firefly luciferase luminescence counter-screen, ViewLux | Potency, µM (top dose mostly 46.1 µM), without a hit: top-dose activity change, negative = inhibition, most hits filed as inhibitors | 350 compounds, 3% hits | AID 624247; further: on the % scale 0 is the no-effect control and ±100 the full control effect
ELG1-Luc inh: human ELG1 repair inhibition, luciferase-tagged ELG1 confirmation | shares compounds with ELG1 DNA repair | HEK293T ELG1-luciferase levels, luminescence; cells co-treated with 5-fluorouridine | Potency, µM (titrated, usually from 46.1 µM), for the others: at the top dose activity change, negative = inhibition, actives largely listed as inhibitors | 670 compounds, 68% hits; further: on the % scale 0 is the no-effect control and ±100 the full control effect; nearly all actives have a fitted effect of over 55% in size
ELG1 MMS Luc: confirmation of human ELG1 repair inhibitors, MMS stimulated; AID 624249; HEK293T luciferase-tagged ELG1 level, MMS stimulated; shares compounds with ELG1 DNA repair; Potency, µM (highest dose often 46.1 µM), inactives show at the highest dose activity change, negative = inhibition, actives largely listed as inhibitors; 670 compounds, 53% hits; further: on the % scale 0 is the no-effect control and ±100 the full control effect; nearly all actives have a fitted effect of over 60% in size
ELG1 5-FU: confirmation of ELG1 repair inhibitors: viability with 5FU; shares compounds with ELG1 DNA repair; cell viability with 5-FU, ELG1-dependent repair; Potency, µM (series often up to 46.1 µM), for the others: at the top dose activity change, negative = viability loss, most hits filed as cytotoxic; 670 tested, under 10 active; AID 624250;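 further: ELG1-luc HEK293T cells cotreated with 5-fluorouridine at 10 µM final; viability measured 16 h after compound addition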
ELG1 MMS viab: confirmation of ELG1 repair inhibitors: viability with MMS; shares compounds with ELG1 DNA repair; Cell viability with MMS, ELG1-dependent DNA repair; Potency, µM (titrated, usually from 46.1 µM), inactives show at the top dose activity change, negative = viability loss, hits mostly cytotoxic; 670 compounds, 33% hits;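 further: ELG1-luc HEK293T cells co-treated with 10 µM MMS; viability read 16 h after compound addition; on the % scale 0 is the no-effect control and ±100 the full control effect; nearly all actives have a fitted effect of over 60% in size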
ELG1 unstim viab: counter-screen for ELG1 repair inhibitors: unstimulated cell viability; shares compounds with ELG1 DNA repair; cell viability counter-screen, unstimulated, luminescence; Potency, µM (top dose mostly 45.9 µM), for inactives: at the highest dose activity change, negative = loss of viability, usual class: cytotoxic; 900 compounds, 8% hits;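 further: compound exposure lasted 16 hours before reading; on the % scale 0 is the no-effect control and ±100 the full control effect; nearly all actives have a fitted effect of over 55% in size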
FLuc enzyme: firefly luciferase inhibition counter-screen; shares compounds with ELG1 DNA repair; purified firefly luciferase, luminescence counter-screen; Potency, µM (titrated, usually from 57.5 µM), without a hit: top-dose activity, negative = inhibition, most hits filed as inhibitors; 350 compounds, 10% hits; further: on the % scale 0 is the no-effect control and ±100 the full control effect
* = called active by the depositor; ? = inconclusive; / = no result shown; [ ] = another dose, or the depositor's remark. The list is not random: actives were taken first. Their share in the collection is about 9.2%. The call rests on the fitted dose curve; in most records, active means well fitted curve in the direction sought with a large enough effect; inconclusive means small, poorly fitted or top-dose-only effect, or another doubt; inactive means no such curve, though single readings can be large; an effect the other way counts as inactive or inconclusive. Potency means the concentration at half of the fitted maximal effect.

SMILES	Rab9 promoter act	NPC1 promoter act	ELG1 genotoxic	ELG1 DNA repair	SMN2 splice up	FLuc modulator	ELG1 FLuc counter	ELG1-Luc inh	ELG1 MMS Luc	ELG1 5-FU	ELG1 MMS viab	ELG1 unstim viab	FLuc enzyme
CC(C)c1ccc(NC(=O)N2CCCC2C(=O)Nc2ccc(-n3cnnn3)cc2)cc1 (configuration not stated)	-1%	9%	-1%	-16%	8%	2%	/	/	/	/	/	/	/
COc1ccc(CNC(=O)C(c2ccco2)N(Cc2cccs2)C(=O)Cc2cccs2)cc1 (configuration not stated)	-11%	2%	-20%	15µM*	3%	4%	-17%	16µM*	16µM*	6%	-4%	-14%	-4%
Cc1nc2cc(-c3ccccc3)nn2c(N)c1-c1ccccc1	0.63µM*	1µM*	1.8µM*	?	/	/	58%	/	/	/	/	0%	0.37µM*
CC(=O)c1ccc(NC(=O)CC(c2cccs2)N2Cc3ccccc3C2=O)cc1 (configuration not stated)	/	/	/	/	/	-10%	/	/	/	/	/	/	/
O=C(Nc1ccc(N2CCOCC2)cc1)C1CCN(S(=O)(=O)c2ccccc2F)CC1	-5%	-3%	0%	23%	/	-3%	/	/	/	/	/	/	/
CN(C)c1ccnc2sc(C(N)=O)c(N)c12	13%	17%	-25%	0.82µM*	1%	-6%	?	1.3µM*	4.5µM*	6%	1%	-5%	0%
CCCn1c(N2CCN(CC(=O)c3c(C)n(C)c4ccccc34)CC2)nc2c1c(=O)[nH]c(=O)n2C	13%	4%	-4%	7.3µM*	-7%	0%	3%	3.2µM*	?	?	1%	-10%	2%
O=C(c1cc(COc2ccc3ncccc3c2)on1)N1CCCC1	-15%	-11%	4%	?	/	?	25%	41%	13µM*	-1%	16µM*	?	?
O=C1NC[C@H](c2ccccc2)OC(=O)[C@@H](Cc2ccc(F)cc2)C/C=C\C[C@H]1CC(=O)N(CCO)Cc1ccccc1	/	/	-6%	2.6µM*	/	/	/	7.9µM*	13µM*	?	?	?	/
CCC(C)N(CC(=O)Nc1cccc(C)c1C)C(=O)CCl (configuration not stated)	-42%	-46%	-22%	4.6µM*	-71%	1%	/	14µM*	1.6µM*	?	7.1µM*	28µM*	/
O=C(NC1CCCC1)c1cc(COc2ccc3ncccc3c2)on1	-41%	-28%	-2%	2.3µM*	/	?	-3%	?	2.5µM*	-3%	3.2µM*	?	?
COc1ccc(NC(=O)C2CCN(c3nc(C)nc4c3CCC4)CC2)cc1	-15%	-16%	-7%	0.73µM*	-56%	21%	-13%	?	5µM*	-6%	5µM*	?	25%
CN(C)/C=C/C(=O)c1ccc(Br)s1	27%	-1%	?	?	11%	?	/	/	/	/	/	/	/
O=c1c(CCc2ccccc2)nc2cnc(N3CCOCC3)nc2n1C[C@H]1CCCO1	/	/	/	/	-9%	/	/	/	/	/	/	/	/
Cc1ccc(-c2cc(C(F)F)n3ncc(C(=O)Nc4c(C)nn(Cc5c(Cl)cccc5Cl)c4C)c3n2)cc1	-4%	-10%	4%	4.6µM*	-4%	3%	-4%	4µM*	6%	?	2%	-5%	-5%
CCn1c(=O)n(CC)c2cc(S(=O)(=O)N3CCC(c4ccccc4)CC3)ccc21	-2%	-2%	-2%	?	/	3%	-12%	/	/	/	/	?	-3%
O=C1NC(=S)N/C1=C/C=C/c1ccccc1	?	18%	?	?	20%	-14%	/	/	/	/	/	/	/
N#Cc1ccccc1NC(=O)CSc1nc(-c2ccccc2)cc(C(F)(F)F)c1C#N	/	/	/	/	-3%	1%	/	/	/	/	/	/	/
CCOC(=O)[C@@H]1[C@H]2COc3ccc(Br)cc3[C@@H]2N2C(=O)N(c3cccc(Cl)c3)C(=O)[C@@]12C	/	/	-3%	-2%	/	/	/	/	/	/	/	/	/
Cc1ccc(NC(=O)c2ccc(OC(=O)c3cc4ccccc4o3)cc2)cc1	2µM*	3.5µM*	3.2µM*	?	10µM*	-14%	65%	/	/	/	/	-1%	?
CC(C)C1=CC(=Nc2ccc(S(N)(=O)=O)cc2)C=C(C(C)C)C1=O	11%	-4%	-1%	?	/	5%	/	/	/	/	/	/	/
COc1ccc(S(=O)(=O)Nc2cc(-c3cn4cccc(C)c4n3)ccc2C)cc1C	/	/	/	/	18%	?	/	/	/	/	/	/	/
Cc1ccccc1NC(=O)c1cccc(S(=O)(=O)N2CCCCC2)c1	12%	0%	-7%	2%	/	0%	/	/	/	/	/	/	/
CCC(C)[C@H]1CNCCN1CCc1cc(C(F)(F)F)cc(C(F)(F)F)c1 (some centres not stated)	10%	-6%	-2%	3.5µM*	/	0%	/	-9%	22µM*	?	22µM*	?	/
COc1cc(NC(=O)CNc2cccc(S(=O)(=O)N3CCOCC3)c2)cc(OC)c1	-3%	1%	-9%	-10%	/	1%	/	/	/	/	/	/	/
O=C(CSc1cn(CC(=O)N2CCCCC2)c2ccccc12)NCc1ccccc1	/	/	/	/	/	-8%	/	/	/	/	/	/	/

Assay outcomes deposited in PubChem BioAssay by National Center for Advancing Translational Sciences (NCATS).
